One assay deals with T1, NIM1.
T1 construct: gene MGC42105
As to conditions: concentration: 1 μM, replicates: in singlicate; n = 1.

The subject of the next assay is NLK. The note with it: concentration: 1 μM, replicates: in singlicate; n = 1.
For a further assay, the system named is T2, OSR1.
T2 construct: gene OXSR1
As to conditions: concentration: 1 μM, replicates: in singlicate; n = 1.

A further assay deals with PAK1. The note with it: concentration: 1 μM, replicates: in singlicate; n = 1.
In a further assay the test system is PAK2. The note with it: concentration: 1 μM, replicates: in singlicate; n = 1.
A further assay deals with PAK3. As to conditions: concentration: 1 μM, replicates: in singlicate; n = 1.
In another assay the test system is PAK4. As to conditions: n = 1.
The next assay has as its system PAK6. The note with it: concentration: 1 μM, replicates: in singlicate; n = 1.
For another assay, the system named is PAK7. As to conditions: concentration: 1 μM, replicates: in singlicate; n = 1.
For the next assay, the system named is T3, PCTK1.
T3 construct: gene CDK16
The note with it: concentration: 1 μM, replicates: in singlicate; n = 1.

The mark [1] stands for this setting: concentration: 1 μM, replicates: in singlicate.

Structures are written as SMILES. Like-named read-outs stand apart in the source and are kept apart here.
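Note: KINOMEscan kinase panel screen.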

For `O=C(Nc1c(F)cccc1F)c1cc(C(=O)c2ccccc2F)c[nH]1` [GSK1326180], the “%Inh” value in the assay on NIM1 is recorded as 0%; in the assay on NLK, 0%; with OSR1, 34%; with PAK1, 0%; in the assay on PAK2, 0%; with PAK3, 0%. Further, the “%Inh” value with PAK4 (setting [1]), in the assay on PAK6, with PAK7 and in the assay on PCTK1 was 0% each time.
For the compound `CCn1cnc2c(NCc3ccccc3)ncnc21` [SKF-96418], the “%Inh” value in the assay on NIM1 amounted to 17%; in the assay on NLK it was 0%; in the assay on OSR1, 0%; with PAK1 it was 11%; in the assay on PAK2 it was 42%; in the assay with PAK3 it was 0%. Further, the “%Inh” value in the assay on PAK4 (setting [1]), with PAK6, in the assay on PAK7 and in the assay with PCTK1 was 0% each time.
`CC(=O)Nc1cn2nc(Oc3cccc(NC(=O)c4cccc(C(F)(F)F)c4)c3)ccc2n1`: the “%Inh” value in the assay on NIM1 turned out to be 0%; in the assay with NLK, 16%; with OSR1 it was 0%; in the assay on PAK1, 9%; in the assay on PAK2 it was 15%; in the assay with PAK3, 16%. Moreover, the “%Inh” value in the assay on PAK4 (setting [1]) was found to be 15%; in the assay on PAK6, 12%; with PAK7, 0%; in the assay on PCTK1 it was 0%.
As to `Cc1cccc(Nc2nc(N[C@H]3CCCC[C@H]3N)ncc2C(N)=O)c1.Cl` [GSK986310], the “%Inh” value with NIM1 is on record as 18%; in the assay on NLK, 27%; with OSR1 it was 33%; in the assay on PAK1, 40%; in the assay on PAK2, 70%; in the assay with PAK3 it was 55%. Besides, the “%Inh” value in the assay on PAK4 (1 µM) came to 95.4%; with PAK6, 89%; with PAK7, 99.5%; in the assay on PCTK1, 10%.
Turning to `CN(c1ccc(NC(=O)Nc2cccc(Cl)c2)cc1)c1ccnc(N)n1.Cl` [GW830707], the “%Inh” value with NIM1 is given as 0%; with NLK, 4%; in the assay on OSR1, 0%; with PAK1, 5%; in the assay with PAK2, 34%; in the assay on PAK3 it was 6%. The “%Inh” value in the assay on PAK4 (setting [1]) amounted to 1%; in the assay with PAK6 it was 7%; with PAK7 it was 0%; in the assay with PCTK1, 0%.
With `CCNC(=O)/C=C/c1n[nH]c2cc(Sc3ccccc3C(=O)NC)ccc12`, the “%Inh” value with NIM1 stood at 2%; in the assay on NLK, 57%; in the assay on OSR1 it was 0%; in the assay with PAK1 it was 0%; with PAK2, 0%; in the assay on PAK3, 0%. For the same compound, the “%Inh” value in the assay on PAK4 (setting [1]) is 0%; in the assay on PAK6, 4%; with PAK7 it was 20%; with PCTK1 it was 7%.
`Cl.Cl.NCC(NC(=O)c1cc(-c2cccnc2)c(-c2ccnc3[nH]ccc23)s1)c1ccccc1` (stereo not shown) [GSK1323434]: the “%Inh” value came to 36% in the assay on NIM1; 19% in the assay on NLK; 17% with OSR1; 4% in the assay on PAK1; 6% in the assay on PAK2; 39% with PAK3. The “%Inh” value in the assay on PAK4 (setting [1]) worked out at 0%; in the assay with PAK6 it was 28%; with PAK7, 65%; in the assay on PCTK1 it was 0%.
For `COc1cc(Nc2nccc(N3CCC(NC(=O)Nc4ccc5c(c4)OCO5)C3)n2)cc(OC)c1OC` (stereo not shown) [GSK1379766], the “%Inh” value with NIM1 turned out to be 4%; in the assay with NLK, 0%; with OSR1 it was 0%; with PAK1 it was 0%; in the assay with PAK2, 0%; in the assay on PAK3, 0%. Moreover, the “%Inh” value with PAK4 (setting [1]) came out at 0%; in the assay on PAK6, 0%; in the assay with PAK7, 4%; in the assay on PCTK1, 16%.
Turning to `CCNc1nccc(-c2c(-c3ccc(F)cc3)ncn2C2CCN(C)CC2)n1`, the “%Inh” value in the assay with NIM1 was 0%; in the assay on NLK it was 95%; in the assay with OSR1, 0%; in the assay with PAK1 it was 7%; in the assay with PAK2, 8%; in the assay on PAK3, 0%. The “%Inh” value stood at 2% in the assay with PAK4 (setting [1]), 30% in the assay with PAK6, 0% with PAK7 and 0% with PCTK1.
As to `Nc1ncc(-c2ccc3nccc(-c4ccncc4)c3c2)cc1S(=O)(=O)N1CCCCC1` [GSK1693850], the “%Inh” value stood at 0% in the assay with NIM1; 13% with NLK; 5% in the assay with OSR1; 18% in the assay on PAK1; 8% in the assay with PAK2; 14% with PAK3. In addition, the “%Inh” value in the assay with PAK4 (setting [1]) amounted to 0%; in the assay with PAK6, 0%; with PAK7, 18%; in the assay with PCTK1 it was 0%.
In the case of `CSc1ccc(NC2=C(c3ccc(Cl)cc3)C(=O)NC2=O)cc1` [SB-317658], the “%Inh” value in the assay with NIM1 was determined as 0%; in the assay with NLK, 0%; in the assay on OSR1, 6%; in the assay on PAK1 it was 2%; with PAK2 it was 28%; with PAK3, 36%. The “%Inh” value in the assay on PAK4 (setting [1]) is 2%; in the assay on PAK6, 29%; in the assay on PAK7 it was 0%; in the assay on PCTK1 it was 0%.
With `O=C(Nc1n[nH]c2nc(-c3ccccc3)ccc12)C1CC1` [SB-708999], the “%Inh” value in the assay on NIM1 was 29%; in the assay on NLK, 78%; in the assay with OSR1, 17%; with PAK1, 0%; with PAK2, 0%; in the assay with PAK3, 5%. Moreover, the “%Inh” value is 0% with PAK4 (setting [1]), 0% in the assay with PAK6, 0% in the assay on PAK7 and 16% in the assay with PCTK1.
`CN1CCN(Cc2ccc(NC(=O)Nc3ccc(N(C)c4ccnc(Nc5ccc(CS(C)(=O)=O)cc5)n4)cc3)cc2)CC1.Cl` [GW827654]: the “%Inh” value in the assay with NIM1 amounted to 42%; in the assay on NLK, 0%; with OSR1 it was 0%; with PAK1, 24%; in the assay with PAK2, 65%; in the assay with PAK3, 62%. Besides, the “%Inh” value is on record as 98.4% with PAK4 (setting [1]), 34% with PAK6, 51% in the assay on PAK7 and 22% with PCTK1.
As to `c1ccc(Oc2ccc(Nc3ccnc4cc(-c5ccc(CN6CCCCC6)o5)ccc34)cc2)nc1` [GW567143], the “%Inh” value in the assay on NIM1 worked out at 69%; with NLK, 13%; in the assay on OSR1 it was 4%; in the assay with PAK1, 16%; with PAK2 it was 16%; with PAK3 it was 33%. Moreover, the “%Inh” value in the assay on PAK4 (setting [1]) turned out to be 0%; in the assay on PAK6 it was 0%; with PAK7, 8%; in the assay with PCTK1, 0%.
Regarding `Cc1ccc(Nc2ccnc(Nc3ccc(C)c(F)c3)n2)cc1O.Cl` [GW582868], the “%Inh” value worked out at 3% in the assay with NIM1; 62% in the assay with NLK; 8% in the assay with OSR1; 0% in the assay on PAK1; 0% in the assay on PAK2; 0% with PAK3. For the same compound, the “%Inh” value with PAK4 (setting [1]), in the assay on PAK6, in the assay with PAK7 and in the assay with PCTK1 was 0% in each case.
For `COc1ccc(NC(=O)c2ccoc2)cc1-c1ccc(C(=O)NCC2CC2)cc1` [GW810437], the “%Inh” value is 41% in the assay with NIM1; 11% in the assay on NLK; 17% in the assay with OSR1; 0% with PAK1; 44% in the assay on PAK2; 24% in the assay on PAK3. The “%Inh” value with PAK4 (setting [1]) is listed as 0%; in the assay on PAK6, 0%; in the assay with PAK7 it was 10%; in the assay with PCTK1, 4%.

Source of the values: publication PMC5540273 (PLoS ONE, 2017).
